Pf growth 96h: Primary qHTS for delayed death inhibitors of the malarial parasite plastid, 96 hour incubation; Potency, µM (top dose mostly 28.7 µM), inactives show at the highest dose activity change, negative = inhibition, actives largely listed as inhibitors; P. falciparum luciferase reporter growth, 96 h; 320,000 compounds, 6.9% hits
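Plates of compound plus infected erythrocytes (2% hematocrit, 0.05% parasitemia final) incubate 96 hours, 37 C, 5% CO2. Detection reagent added; reduced luminescence from the parasites' luciferase reporter flags inhibition.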
Pf growth 48h: Primary qHTS for delayed death inhibitors of the malarial parasite plastid, 48 hour incubation; P. falciparum luciferase growth in erythrocytes, 48 h; Potency, µM (doses to about 28.7 µM), for inactives: at the top dose activity change, negative = inhibition, usual class: inhibitors; 310,000 compounds, 5.9% hits; AID 504832, 2011
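Luminescence readout; reporter = integrated firefly luciferase in P. falciparum. RBC culture at 2% hematocrit, 0.1% parasitemia final, 37 C/5% CO2; decreased signal taken as growth inhibition.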
Vaccinia mCherry: qHTS for Stage-Specific Inhibitors of Vaccinia Orthopoxvirus: mCherry Reporter Primary qHTS | Vaccinia virus mCherry reporter infection, fluorescence | Potency, µM (series often up to 36.5 µM), inactives show at the highest dose activity change, negative = inhibition, actives largely listed as inhibitors | AID 720579, 2013 | 310,000 compounds, 0.63% hits; calls by dose curve; tested in A549 cells; also: nearly all actives have a fitted effect of over 35% in size
Vaccinia Venus: qHTS for Stage-Specific Inhibitors of Vaccinia Orthopoxvirus: Venus Reporter Primary qHTS; Potency, µM (doses to about 36.5 µM), for inactives: top-dose activity change, negative = inhibition, usual class: inhibitors; AID 720580, 2013; Vaccinia virus Venus reporter expression, fluorescence; 330,000 compounds, 0.46% hits; calls by dose curve; tested in A549 cells; also: nearly all actives have a fitted effect of over 30% in size
AMA1 RON2 block: qHTS for Inhibitors of AMA1-RON; Towards Development of Antimalarial Drug Lead: Primary Screen; Plasmodium falciparum AMA1 (3D7) - RON2 peptide interaction; AlphaScreen AMA1-biotinylated RON2 peptide binding; Potency, µM (doses to about 58.2 µM), for the others: at the top dose activity change, negative = inhibition, hits mostly inhibitors; 360,000 compounds, 0.2% hits; AID 720542, 2013;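 also: 0% = vehicle wells and -100% = peptide control; nearly all actives have a fitted effect of over 45% in size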
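AMA1 (3D7) with his tag at 25 nM final met compounds first, then biotinylated RON2 peptide at 25 nM; detection used donor plus acceptor beads, 10 µg/mL apiece, read by AlphaScreen after 30 min at room temperature.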
An asterisk follows results filed as active; [ ] = dose if it differs, or a comment. Most compounds without a hit are left out; they make up all but 8.7% or so of the library. Unless noted, calls follow the shape of the dose curve; as a rule, active = well fitted curve in the direction sought with a large enough effect; inconclusive = small, poorly fitted or top-dose-only effect, or another doubt; inactive = no such curve, though single readings can be large; an effect the other way counts as inactive or inconclusive. Unless noted, % is scaled to controls: 0 for no effect and ±100 for the full control effect; potency is read from the fitted curve at half-maximal effect.

How did CCS(=O)(=O)n1nc(-c2ccccc2)nc1N do in these assays?
Pf growth 96h: -16%; Pf growth 48h: 4%; Vaccinia mCherry: -19%; Vaccinia Venus: -1%; AMA1 RON2 block: 31%

How did CCOC(=O)C1=C(c2ccccc2)O/C(=C(/C#N)C(F)(F)F)S1 do in these assays?
Pf growth 48h: 9.3µM*

What do the screens show for `Cc1cc(C)nc(SCc2nnc(SCC(=O)Nc3nc(-c4ccccc4)cs3)n2C)n1`?
Pf growth 96h: -27%; Pf growth 48h: inconclusive; Vaccinia mCherry: -5%; Vaccinia Venus: 4%; AMA1 RON2 block: 19%

How did Cc1sc2nc(SCC(=O)N(C)c3ccccc3)n(C)c(=O)c2c1C do in these assays?
Pf growth 96h: -3%; Pf growth 48h: 8.3µM*; Vaccinia mCherry: inactive; Vaccinia Venus: -12%; AMA1 RON2 block: 4%

What do the screens show for `Cc1ccnc(NC(=O)c2cccc(S(=O)(=O)N3CCCc4ccccc43)c2)c1`?
Pf growth 96h: 1.9µM*; Pf growth 48h: 1.9µM*; Vaccinia mCherry: -23%; Vaccinia Venus: -11%; AMA1 RON2 block: -8%

How did COc1ccc(N2CCN(C(=O)c3cc4c(=O)oc5ccc(C)cc5c4s3)CC2)cc1 do in these assays?
Vaccinia mCherry: 6%; Vaccinia Venus: -10%

What do the screens show for `COc1ccccc1NC(=O)C1CCCN(S(=O)(=O)c2cccc3nsnc23)C1` (configuration not stated)?
Pf growth 96h: 3.3µM*; Vaccinia mCherry: -14%; Vaccinia Venus: -5%; AMA1 RON2 block: 0%

What do the screens show for `S=C(NCCc1ccccc1)N1CCN(C(c2ccccc2)c2ccccc2)CC1`?
Pf growth 96h: inconclusive; Pf growth 48h: 9.3µM*; Vaccinia mCherry: -10%; Vaccinia Venus: -4%; AMA1 RON2 block: -21%

What do the screens show for `Cc1cc(C(C)(C)C)oc1C(=O)N(CC(=O)NC1CCCC1)Cc1ccccc1Cl`?
Pf growth 96h: 9.3µM*; Pf growth 48h: inconclusive; Vaccinia mCherry: -21%; Vaccinia Venus: inconclusive; AMA1 RON2 block: -6%

How did O=c1ccc2c(o1)/C(=C/C=C(Cl)Cl)CCC2 do in these assays?
Pf growth 96h: inconclusive; Pf growth 48h: 0%; Vaccinia mCherry: 10µM*; Vaccinia Venus: inconclusive; AMA1 RON2 block: 3%

What do the screens show for `CCOc1cc(/C=C2\N=C(SC(C)C(N)=O)N(c3ccc(OC(F)F)cc3)C2=O)ccc1O` (configuration not stated)?
Pf growth 96h: 1.2µM*; Pf growth 48h: 47%; AMA1 RON2 block: -5%

Results for O=c1c2ccccc2n2c(-c3ccc(Cl)cc3)nnc2n1CCc1ccccc1 ?
Vaccinia mCherry: -14%; Vaccinia Venus: 7%

What do the screens show for `Cc1cccc(NC(=O)Cn2c(=O)n(Cc3ccco3)c(=N)c3c4c(sc32)COC(C)(C)C4)c1`?
Pf growth 96h: 8.3µM*; Vaccinia Venus: -4%; AMA1 RON2 block: -1%

Results for Cn1c(=O)n(C)c2cc(N3CCCCC3)c(NC(=O)c3ccc(C(C)(C)C)cc3)cc21 ?
Vaccinia mCherry: -9%; Vaccinia Venus: -7%

How did Cc1cc(N2CCN(C(=O)c3ccco3)CC2)n2nc(-c3cccc(Cl)c3)cc2n1 do in these assays?
Pf growth 96h: 5%; Pf growth 48h: 9.3µM*; AMA1 RON2 block: -7%

What do the screens show for `COc1ccc(Nc2nc(Cl)nc(N3CCN(c4ccc(OC)cc4)CC3)n2)cc1`?
Pf growth 96h: 12µM*; Pf growth 48h: inconclusive

Results for COc1ccc(N(C(=O)Cc2cccs2)C(C(=O)NC2CCCCC2)c2cccn2C)cc1 (configuration not stated) ?
Pf growth 96h: inconclusive; Vaccinia mCherry: -20%; Vaccinia Venus: -18%; AMA1 RON2 block: -8%

What do the screens show for `CCC(C)(C)NC(=O)C1CCC(CNS(=O)(=O)c2ccc3c(c2)CC(C)N3C(C)=O)CC1` (configuration not stated)?
Vaccinia mCherry: -11%; Vaccinia Venus: -17%

Results for CCCNC(=O)c1ccc(COc2ccc(C)cc2)o1 ?
Pf growth 96h: inconclusive; Pf growth 48h: inconclusive; AMA1 RON2 block: 1%

What do the screens show for `CC(NC(=O)CSc1nc2c(c(C(F)(F)F)n1)CCc1ccccc1-2)c1ccccc1` (configuration not stated)?
Pf growth 96h: -4%; Pf growth 48h: 7.4µM*; Vaccinia mCherry: 5%[1.46 µM]; Vaccinia Venus: inconclusive; AMA1 RON2 block: -13%

What do the screens show for `Cc1ccc(NC(=O)c2cc([N+](=O)[O-])ccc2NCc2cccnc2)cc1`?
Pf growth 96h: inconclusive; Pf growth 48h: 13µM*; AMA1 RON2 block: -24%

How did Cn1c(CSCc2ccc(Cl)cc2)n[nH]c1=S do in these assays?
Pf growth 96h: 34%; Pf growth 48h: -10%; Vaccinia mCherry: -1%; Vaccinia Venus: -28%; AMA1 RON2 block: 93%

How did CCO[C@H]1OC(C(=O)N2CCN(Cc3ccc4c(c3)OCO4)CC2)=C[C@@H](c2ccccc2)[C@@H]1CCCO do in these assays?
Pf growth 96h: inconclusive; Pf growth 48h: inconclusive; Vaccinia mCherry: -7%; Vaccinia Venus: -14%; AMA1 RON2 block: 1%

How did Cc1cccc(N2CCN(S(=O)(=O)c3cc(C(=O)Nc4ccccc4Cl)ccc3F)CC2)c1C do in these assays?
Vaccinia mCherry: -9%; Vaccinia Venus: -8%

Results for Cc1ccc(C(=O)Nc2ccc(N3CCN(C)CC3)cc2)c(Cl)c1 ?
Pf growth 96h: 10µM*; Pf growth 48h: 110%; Vaccinia mCherry: inactive; Vaccinia Venus: -8%; AMA1 RON2 block: -4%

What do the screens show for `Cc1cc(Cl)cc(C)c1OCCCCCn1ccnc1`?
Pf growth 96h: 0%; Pf growth 48h: inconclusive; AMA1 RON2 block: 1%

How did CCn1c(=O)c2cc(C(=O)N(C)c3ccccc3F)sc2c2ccccc21 do in these assays?
Pf growth 96h: inconclusive; Pf growth 48h: inconclusive; Vaccinia mCherry: -4%; Vaccinia Venus: -19%; AMA1 RON2 block: -7%

How did CCc1cc2c(cc3c(=O)n(CC(=O)NC4CCC(C)CC4)nc(CC)n32)s1 (configuration not stated) do in these assays?
Vaccinia mCherry: -21%; Vaccinia Venus: -13%

Results for COc1ccc(NC(=S)NC(C)C(c2ccccc2)N2CCOCC2)cc1 (configuration not stated) ?
Pf growth 96h: 15µM*; Pf growth 48h: inconclusive; Vaccinia mCherry: inactive; Vaccinia Venus: -16%; AMA1 RON2 block: 5%

How did COc1ccccc1/C=N/NC(=O)c1ccc2c(c1)OCO2 do in these assays?
Pf growth 96h: inconclusive; Pf growth 48h: inconclusive; Vaccinia mCherry: -11%; Vaccinia Venus: -5%; AMA1 RON2 block: 8%

How did Cc1ccc(S(=O)(=O)/N=C2\C=C(NS(=O)(=O)c3ccccc3)C(=O)c3ccccc32)cc1 do in these assays?
Vaccinia mCherry: inconclusive; Vaccinia Venus: 32%; AMA1 RON2 block: -18%

What do the screens show for `COc1ccc(N2CCN(Cc3nc4c(c(=O)[nH]c(=O)n4C)n3Cc3ccccc3F)CC2)cc1`?
Vaccinia mCherry: -14%; Vaccinia Venus: -13%

How did Cc1ccc(Nc2ccc(C(=O)O)cc2[N+](=O)[O-])cc1 do in these assays?
Pf growth 96h: 9.3µM*; Vaccinia mCherry: -13%; Vaccinia Venus: 0%; AMA1 RON2 block: -7%
